# Test results published in PubChem BioAssay AID652068 (The Scripps Research Institute Molecular Screening Center, 2013).
# Out of some 4,300 compounds screened, about 4,000 (93%) were called active.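 How the source made its calls: active means inhibition above its plate's cutoff, the mean test-well inhibition plus 3 SD (cut at about 4.8% in these data); inactive means the rest.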 The set was probably picked from earlier hits. The list is a sample of the results.
# Experiment: DNA CAG/GTC dye complex inhibitors – biochemical, fluorescence, TO-PRO-1 dye, d(CAG) DNA oligo, counter-screen for rCAG RNA repeat binder project (AID 652068);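 further: 0% = DNA dye mix with DMSO and 100% = 100 µM mitoxantrone; hits displace the dye from DNA and so lower well fluorescence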
# Conditions: d(CAG) DNA oligo TO-PRO-1 dye displacement, at 3 µM, hits give high values
row,SMILES,inhibition
1,CCOc1cc(C(=O)Nc2ccc(S(=O)(=O)Nc3cnc4ccccc4n3)cc2)cc(OCC)c1OCC,26.9% (active)
2,O=C(N/N=C/c1cccnc1)c1cc2ccccc2cc1O,4.9% (active)
3,Cc1noc(NS(=O)(=O)c2ccc(NC(=O)c3oc4ccc(F)cc4c3C)cc2)c1C,25.4% (active)
4,COc1ccc(COC(=O)NC(C(=O)O)c2ccccc2)cc1 (centres undefined),1.1% (inactive)
5,CC(=O)Nc1ccc(S(=O)(=O)N(CCc2ccccc2)CC(=O)N/N=C/c2ccc(C(=O)O)cc2)cc1,5.27% (active)
6,CCSc1nsc(NC(=O)Nc2cccc(C(C)=O)c2)n1,12.6% (active)
7,CC1(C(=O)NS(=O)(=O)c2ccccc2)CCN1C(=O)Cc1ccc(-c2ccccc2)cc1 (centres undefined),7.2% (active)
8,CCOC(=O)c1ccccc1N1C(=O)C2Sc3[nH]c(=O)sc3C(/C=C/c3ccccc3)C2C1=O (centres undefined),18.1% (active)
9,O=C(O)CCn1cc(/C=C/C(=O)c2ccc(Cl)cc2)c(-c2cccc(Br)c2)n1,53.6% (active)
10,CC(C)=CCCC1(C)C=Cc2c(ccc3c2[nH]c2cc(O)c(C)cc23)O1 (centres undefined),15.3% (active)
11,CC(C)c1ccc(Nc2nnc(SCC(=O)c3nnc(-c4ccccc4)o3)s2)cc1,27.2% (active)
12,CC(C)(C)C1C/C(=C/c2ccco2)C(=O)/C(=C/c2ccco2)C1 (centres undefined),17.1% (active)
13,O=C(c1cccnc1)N(c1cc2sc(=O)oc2c2ccccc12)S(=O)(=O)c1ccccc1,20.1% (active)
14,O=C(O)c1cccc(NC(=O)c2cc(-c3cccc(Cl)c3)nc3ccccc23)c1,14.3% (active)
15,O=C(Nc1nncs1)c1ccccc1NS(=O)(=O)c1cccs1,6.44% (active)
16,CN(C(=O)COC(=O)c1cc(-c2ccco2)nc2ccccc12)C1CCS(=O)(=O)C1 (centres undefined),13.2% (active)
17,O=C(N/N=C/c1cc(Cl)cc([N+](=O)[O-])c1O)C(O)(c1ccccc1)c1ccccc1,17.8% (active)
18,NS(=O)(=O)c1ccc(NC2=CC(c3ccc(F)cc3)N(c3ccc(S(N)(=O)=O)cc3)C2=O)cc1 (centres undefined),15% (active)
19,COc1ccc(-c2cc(=O)oc3cc(OCC(=O)N[C@@H](Cc4c[nH]c5ccccc45)C(=O)O)ccc23)cc1,26.4% (active)
20,COc1ccc(NS(=O)(=O)c2cc(C(=O)Nc3ccccc3C(=O)O)ccc2C)cc1,18.6% (active)
21,O=C(N[C@@H](Cc1c[nH]c2ccccc12)C(=O)O)OCC1c2ccccc2-c2ccccc21,23.8% (active)
22,Nc1cccc(-c2cc(-c3ccccc3)nc(-c3cccc(N)c3)n2)c1,6.95% (active)
23,CCOC(=O)c1csc(NC(=O)Nc2cccc(OC)c2)n1,16.7% (active)
24,COc1ccc(C(N)c2csc(NC(=O)Nc3cccc(C(F)(F)F)c3)n2)cc1 (centres undefined),10.1% (active)
25,CC(=N\NC(=O)c1cc(Br)ccc1O)/C(=N/O)C(=O)Nc1ccccc1,3.8% (inactive)
26,C=C1c2c(Cl)ccc(O)c2C(O)=C2C(=O)[C@]3(O)C(O)=C(C(N)=O)C(=O)[C@@H](N(C)C)[C@@H]3[C@@H](O)C12 (some centres undefined),38% (active)
27,Cc1ccc2cc(/C=N/Nc3ccc(C(=O)O)cc3)c(Cl)nc2c1,12% (active)

row,SMILES,inhibition
1,CCN(CC)C(=O)CSC(Nc1cccc(F)c1)=C(C#N)C#N,13.2% (active)
2,N#Cc1c(-c2ccccc2)nc(SCc2ccc([N+](=O)[O-])cc2)[nH]c1=O,17.4% (active)
3,O=C(Nc1ccccc1)Nc1nc2ccccc2s1,14.7% (active)
4,CCOc1ccc(C(=O)Nc2ccc(S(=O)(=O)Nc3cc(C)on3)cc2)cc1,6.38% (active)
5,CSc1ccc(C=Nn2c(-c3ccc(F)cc3)n[nH]c2=S)cc1,11.3% (active)
6,C=CCn1c(=S)[nH]c2scc(-c3ccco3)c2c1=O,15.4% (active)
7,Cc1ccc(C)c(Cn2nnc3c(=O)[nH]c(C(=O)Nc4ccc(F)cc4)nc32)c1,11.1% (active)
8,C=CCNc1nc(N)c(C(=C(C#N)C#N)c2ccccc2)s1,9.76% (active)
9,O=C1CC(c2ccccc2)=NN1c1ccc([N+](=O)[O-])cc1,14.2% (active)
10,O=C(Nc1nc(-c2ccco2)c(-c2ccco2)s1)c1ccco1,16.6% (active)
11,Cc1ccc(-n2c(SCC(=O)Nc3ccc(S(=O)(=O)Nc4nccs4)cc3)nnc2-c2ccncc2)cc1,35.9% (active)
12,CC1CCCCN1S(=O)(=O)c1ccc(C(=O)Nc2nnc(-c3cccs3)o2)cc1 (centres undefined),14.2% (active)
13,CCn1cc(C(=O)NCC2COc3ccccc3O2)c2cc(OC)c(OC)cc2c1=O (centres undefined),0.88% (inactive)
14,CCc1nnc(NS(=O)(=O)c2ccc(NC(=S)NC(=O)c3cccs3)cc2)s1,16.6% (active)
15,O=C(CCc1ccccc1Cl)Nc1ccc(S(=O)(=O)Nc2nccs2)cc1,10.9% (active)
16,Cc1cccc(OCC(=O)Nc2ccc(C(=O)O)cc2NC(=O)COc2cccc(C)c2)c1,11.1% (active)
17,Cc1ccccc1-c1ccc2c(c1)O[C@@H](CN(C)Cc1ccc(C(=O)O)cc1)[C@@H](C)CN([C@H](C)CO)S2(=O)=O,21.1% (active)
18,COc1ccc(-c2nc3ccc(Br)cn3c2Cc2ccc(C)cc2)cc1OC,5.84% (active)
19,Cc1ccc(CSc2nc(-c3ccccc3)c(C#N)c(=O)[nH]2)cc1,28.7% (active)
20,Cc1ccc(S(=O)(=O)Nc2nc3ccccc3s2)cc1[N+](=O)[O-],6.62% (active)
21,COC(=O)c1c(NC(=O)C2CC(C)=C(C)CC2C(=O)O)sc2c1CCCCC2 (centres undefined),20.6% (active)
22,Cc1cc(C)cc(Oc2c(C(F)(F)F)oc3cc(OCC(=O)O)ccc3c2=O)c1,4.02% (inactive)
23,CCCCCCC(=O)Nc1nc(C)c(-c2csc(Nc3cc(Cl)ccc3OC)n2)s1,11.6% (active)
24,COc1ccc(C(=O)Nc2cccc(/C=C(/CCC(=O)O)c3nc4ccccc4s3)c2)cc1,33.5% (active)
25,Cc1ccc(C(=O)O)cc1-c1ccc(/C=C2\SC(=O)N(CC(=O)Nc3ccc4c(c3)OCO4)C2=O)o1,59.2% (active)
26,CO/N=C(\C(=O)N[C@@H]1C(=O)N2C(C(=O)O)=C(COC(C)=O)CS[C@H]12)c1csc(N)n1 (stereo in doubt),17.5% (active)
27,Cc1ccc2nc(N3C(=O)C(O)=C(C(=O)c4ccco4)C3c3cccc(O)c3)sc2c1 (centres undefined),37.6% (active)
